Assay results taken from PubChem BioAssay (NCI).
About 79,000 compounds went through this panel and 15% of them were active in at least one assay; those are over-represented in the sample as a whole. Unmarked numbers belong to inactive results. Active and inactive are the calls of the source. Cut-off read from the data, not from the text of the source: active = growth inhibition above about 70%; inactive = the rest.

Assays:
[1] = NCI Yeast Anticancer Drug Screen. Data for the rad52 strain (AID 147);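 note: 0% = growth of vehicle-treated control cultures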; details: S. cerevisiae rad52 mutant growth inhibition, stronger effect = higher value
Procedure, shortened: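 The repair-mutant yeast strain was incubated with compounds, then growth was read and inhibition derived relative to vehicle.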

[2] = NCI Yeast Anticancer Drug Screen. Data for the wt1 strain (AID 149);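 note: 0% = growth of vehicle-treated wt1 cultures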; details: S. cerevisiae wt1 strain (SPY 50644) growth inhibition, stronger effect = higher value
Procedure, shortened: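 wt1 yeast, compound-treated; % growth inhibition vs vehicle control.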

[3] = NCI Yeast Anticancer Drug Screen. Data for the rad50EPP+ strain (AID 151);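 note: 0% = growth of vehicle-treated control cultures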; details: S. cerevisiae rad50 mutant strain, stronger effect = higher value
Procedure, shortened: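 Vehicle-normalised growth inhibition; rad50EPP+ yeast strain, altered in DNA damage repair, compound-treated.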

[4] = NCI Yeast Anticancer Drug Screen. Data for the rad50 strain (AID 155);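 note: 0% = growth of vehicle-only cultures of the same strain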; details: S. cerevisiae rad50 strain growth inhibition, stronger effect = higher value
Procedure, shortened: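 Genetically altered yeast (DNA repair pathway); compound treatment; growth inhibition vs vehicle ctrl.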

[5] = NCI Yeast Anticancer Drug Screen. Data for the mec2-1 strain (AID 157); details: S. cerevisiae mec2-1 strain, stronger effect = higher value
Procedure, shortened: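 Mutant yeast (mec2-1) grown with compound; growth inhibition relative to vehicle control reported.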

[6] = NCI Yeast Anticancer Drug Screen. Data for the rad14 strain (AID 159);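 note: 0% = growth of vehicle-treated control cultures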; details: S. cerevisiae rad14 strain growth inhibition, stronger effect = higher value
Procedure, shortened: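 Test compounds were applied to a repair-deficient yeast strain. Its growth was then compared with that of cultures given vehicle alone, and inhibition was expressed relative to those controls.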

[7] = NCI Yeast Anticancer Drug Screen. Data for the sgs1 mgt1 strain (AID 161);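 note: 0% = growth of cultures given vehicle only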; details: S. cerevisiae sgs1 mgt1 strain, stronger effect = higher value
Procedure, shortened: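 Growth of a repair-deficient yeast mutant was monitored after compound treatment and expressed as inhibition relative to vehicle-treated cultures.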

[8] = NCI Yeast Anticancer Drug Screen. Data for the CLN2oe strain (AID 163);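 note: 0% = growth of vehicle-only control cultures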; details: S. cerevisiae CLN2oe strain, stronger effect = higher value
Procedure, shortened: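 Compounds are applied to yeast harbouring a defined cell-cycle control change; reduced growth compared with vehicle-treated controls gives the value.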

[9] = NCI Yeast Anticancer Drug Screen. Data for the cln2 rad14 strain (AID 165);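 note: 0% = growth equal to vehicle treated cultures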; details: S. cerevisiae cln2 rad14 strain, stronger effect = higher value
Procedure, shortened: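 Readout is yeast growth inhibition versus vehicle-treated controls, using a strain with cln2 and rad14 alterations exposed to compound.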

[10] = NCI Yeast Anticancer Drug Screen. Data for the bub3 strain (AID 167); details: S. cerevisiae bub3 mutant strain, stronger effect = higher value
Procedure, shortened: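 Yeast carrying a defined mutation is treated with each compound, and growth is compared with that of vehicle-exposed cells to give inhibition.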

[11] = NCI Yeast Anticancer Drug Screen. Data for the wt2 strain (AID 169);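 note: 0% = growth of vehicle-treated yeast cultures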; details: S. cerevisiae wt2 strain growth inhibition, stronger effect = higher value
Procedure, shortened: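 Against vehicle-treated controls, the growth of yeast exposed to each compound was compared, and the inhibition was recorded.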

[12] = NCI Yeast Anticancer Drug Screen. Data for the mlh1 strain (AID 171);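 note: 0% = growth of vehicle-treated control cultures of the same strain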; details: S. cerevisiae mlh1 strain growth inhibition, stronger effect = higher value
Procedure, shortened: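 Measured: yeast growth. Reference: vehicle-treated controls. Organism: strain with a defined alteration affecting DNA damage repair or cell cycle control, treated with compound.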

[13] = NCI Yeast Anticancer Drug Screen. Data for the sgs1 strain (AID 173);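 note: 0% = growth of vehicle-only control cultures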; details: S. cerevisiae sgs1 mutant, stronger effect = higher value
Procedure, shortened: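 Each compound was added to cultures of the altered yeast strain. Growth was recorded, and inhibition was derived by comparison with vehicle controls.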

[14] = NCI Yeast Anticancer Drug Screen. Data for the mlh1 rad18 strain (AID 175); details: S. cerevisiae mlh1 rad18 strain growth inhibition, stronger effect = higher value
Procedure, shortened: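 Genetically defined yeast (DNA repair-deficient) exposed to compounds; growth inhibition determined relative to vehicle.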

[15] = NCI Yeast Anticancer Drug Screen. Data for the rad18 strain (AID 177); details: S. cerevisiae rad18 mutant growth inhibition, stronger effect = higher value
Procedure, shortened: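 Vehicle-treated cultures served as the baseline for scoring compound-induced growth inhibition in DNA-repair-mutant yeast.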

[16] = at 5.0 µM (retest, dose inferred, filed as 0.5)
[17] = at 50.0 µM (retest, dose inferred, filed as 5.0)

SMILES: O=C1C=CC(=Nc2ccccc2)c2ccccc21
- growth inhibition ([1]; at 1.2 µM): 1%
- growth inhibition ([1]; at 3.7 µM): 5%
- growth inhibition ([1]; at 11.0 µM): 20%
- growth inhibition ([1]; at 33.0 µM): 55%
- growth inhibition ([1]; at 100.0 µM): 77% (active)
- growth inhibition ([2]; at 1.2 µM): 8%
- growth inhibition ([2]; at 3.7 µM): 12%
- growth inhibition ([2]; at 11.0 µM): 21%
- growth inhibition ([2]; at 33.0 µM): 38%
- growth inhibition ([2]; at 100.0 µM): 45%
- growth inhibition ([3]; at 1.2 µM): 3%
- growth inhibition ([3]; at 3.7 µM): 8%
- growth inhibition ([3]; at 11.0 µM): 28%
- growth inhibition ([3]; at 33.0 µM): 53%
- growth inhibition ([3]; at 100.0 µM): 70% (active)
- growth inhibition ([4]; at 1.2 µM): 3%
- growth inhibition ([4]; at 3.7 µM): 15%
- growth inhibition [4, 16]: -8%
- growth inhibition ([4]; at 11.0 µM): 65%
- growth inhibition ([4]; at 33.0 µM): 88% (active)
- growth inhibition [4, 17]: 70% (active)
- growth inhibition ([4]; at 50.0 µM): 37.9%
- growth inhibition ([4]; at 100.0 µM): 85% (active)
- growth inhibition ([5]; at 1.2 µM): 5%
- growth inhibition ([5]; at 3.7 µM): 10%
- growth inhibition [5, 16]: 22%
- growth inhibition ([5]; at 11.0 µM): 19%
- growth inhibition ([5]; at 33.0 µM): 28%
- growth inhibition [5, 17]: 43%
- growth inhibition ([5]; at 50.0 µM): 45.3%
- growth inhibition ([5]; at 100.0 µM): 44%
- growth inhibition ([6]; at 1.2 µM): -1%
- growth inhibition ([6]; at 3.7 µM): 1%
- growth inhibition ([6]; at 11.0 µM): 12%
- growth inhibition ([6]; at 33.0 µM): 38%
- growth inhibition ([6]; at 100.0 µM): 58%
- growth inhibition [7, 16]: 30%
- growth inhibition [7, 17]: 60%
- growth inhibition ([7]; at 50.0 µM): 31.6%
- growth inhibition ([8]; at 1.2 µM): -2%
- growth inhibition ([8]; at 3.7 µM): -4%
- growth inhibition ([8]; at 11.0 µM): 6%
- growth inhibition ([8]; at 33.0 µM): 43%
- growth inhibition ([8]; at 100.0 µM): 39%
- growth inhibition [9, 16]: -17%
- growth inhibition [9, 17]: 32%
- growth inhibition ([9]; at 50.0 µM): 24.6%
- growth inhibition ([10]; at 1.2 µM): 12%
- growth inhibition ([10]; at 3.7 µM): 37%
- growth inhibition [10, 16]: 65%
- growth inhibition ([10]; at 11.0 µM): 62%
- growth inhibition ([10]; at 33.0 µM): 84% (active)
- growth inhibition [10, 17]: 94% (active)
- growth inhibition ([10]; at 50.0 µM): 82.3% (active)
- growth inhibition ([10]; at 100.0 µM): 88% (active)
- growth inhibition ([11]; at 1.2 µM): 8%
- growth inhibition ([11]; at 3.7 µM): 17%
- growth inhibition ([11]; at 11.0 µM): 35%
- growth inhibition ([11]; at 33.0 µM): 54%
- growth inhibition ([11]; at 100.0 µM): 69%
- growth inhibition ([12]; at 1.2 µM): 3%
- growth inhibition ([12]; at 3.7 µM): 5%
- growth inhibition ([12]; at 11.0 µM): 20%
- growth inhibition ([12]; at 33.0 µM): 67%
- growth inhibition ([12]; at 100.0 µM): 82% (active)
- growth inhibition ([13]; at 1.2 µM): 5%
- growth inhibition ([13]; at 3.7 µM): 12%
- growth inhibition ([13]; at 11.0 µM): 29%
- growth inhibition ([13]; at 33.0 µM): 60%
- growth inhibition ([13]; at 100.0 µM): 76% (active)
- growth inhibition [14, 16]: 27%
- growth inhibition [14, 17]: 87% (active)
- growth inhibition ([14]; at 50.0 µM): 36.5%
- growth inhibition ([15]; at 1.2 µM): 2%
- growth inhibition ([15]; at 3.7 µM): 6%
- growth inhibition ([15]; at 11.0 µM): 37%
- growth inhibition ([15]; at 33.0 µM): 84% (active)
- growth inhibition ([15]; at 100.0 µM): 80% (active)
